Test results: PubChem BioAssay (Tox21)
“And” between values parts separate entries of the source, which are not always exact repeats. Equal entries are not always repeated. Inconclusive results are not listed. A call without a number means that no potency is given here. The source holds several records for some structures; these can differ, active in one and inactive in another. The source made the active and inactive calls. Unless noted, calls follow the shape of the dose curve; as a rule, active = well fitted curve in the direction sought with a large enough effect in the repeat runs; inconclusive = weak or mixed curves; inactive = no such curve, though single readings can be large; an effect the other way counts as inactive or inconclusive.

Assays:
[1] = target: Aryl hydrocarbon receptor (Homo sapiens) (UniProt P35869); experiment: qHTS assay to identify small molecule that activate the aryl hydrocarbon receptor (AhR) signaling pathway (AID 743085); also: nearly all actives have a fitted effect of over 15% in size; also: potency is read from the fitted curve at half-maximal effect;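 as to activation: HG2L7.5c1 human HepG2 liver cells with stably integrated DRE-driven firefly reporter; series mostly up to about 70 µM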
Chain of Aryl hydrocarbon receptor (Homo sapiens) (P35869 whole entry, looked up): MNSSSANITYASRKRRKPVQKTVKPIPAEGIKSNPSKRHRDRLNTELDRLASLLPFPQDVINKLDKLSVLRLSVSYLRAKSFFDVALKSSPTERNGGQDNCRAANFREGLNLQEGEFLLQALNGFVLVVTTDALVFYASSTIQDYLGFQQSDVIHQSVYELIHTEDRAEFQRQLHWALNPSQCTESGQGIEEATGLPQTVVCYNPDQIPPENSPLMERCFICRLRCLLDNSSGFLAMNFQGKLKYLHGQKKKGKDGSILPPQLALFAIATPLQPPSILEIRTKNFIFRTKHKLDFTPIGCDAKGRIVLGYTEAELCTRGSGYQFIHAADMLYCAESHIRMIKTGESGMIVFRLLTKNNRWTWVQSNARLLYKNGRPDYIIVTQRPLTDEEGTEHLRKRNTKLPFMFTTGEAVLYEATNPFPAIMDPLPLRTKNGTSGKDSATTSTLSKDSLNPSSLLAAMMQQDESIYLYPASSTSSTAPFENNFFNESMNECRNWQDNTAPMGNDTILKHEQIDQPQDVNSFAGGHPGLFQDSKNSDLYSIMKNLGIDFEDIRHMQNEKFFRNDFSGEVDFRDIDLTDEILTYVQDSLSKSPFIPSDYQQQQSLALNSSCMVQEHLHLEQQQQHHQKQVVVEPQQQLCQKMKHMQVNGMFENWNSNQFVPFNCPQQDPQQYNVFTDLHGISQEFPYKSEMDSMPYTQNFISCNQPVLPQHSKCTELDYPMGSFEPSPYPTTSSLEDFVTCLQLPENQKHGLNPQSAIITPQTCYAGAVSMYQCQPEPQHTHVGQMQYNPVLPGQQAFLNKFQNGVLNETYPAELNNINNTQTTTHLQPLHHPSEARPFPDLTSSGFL
Outline: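 Measured in HG2L7.5c1 cells: CellTiter-Fluor signal (30 min incubation, 37C) for viability, then luciferase luminescence (30 min, room temperature). Compound contact time was 24 h at 37C, following a 5 h pre-incubation.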

[2] = target: Peroxisome proliferator-activated receptor gamma (Homo sapiens) (UniProt P37231); experiment: qHTS assay to identify small molecule agonists of the peroxisome proliferator-activated receptor gamma (PPARg) signaling pathway (AID 743094; active = well fitted activation curve with a large enough effect in the signal ratio in the repeat runs, not every such curve was filed as active; the % refers to the signal ratio)
Chain of Peroxisome proliferator-activated receptor gamma (Homo sapiens) (P37231 whole entry, looked up): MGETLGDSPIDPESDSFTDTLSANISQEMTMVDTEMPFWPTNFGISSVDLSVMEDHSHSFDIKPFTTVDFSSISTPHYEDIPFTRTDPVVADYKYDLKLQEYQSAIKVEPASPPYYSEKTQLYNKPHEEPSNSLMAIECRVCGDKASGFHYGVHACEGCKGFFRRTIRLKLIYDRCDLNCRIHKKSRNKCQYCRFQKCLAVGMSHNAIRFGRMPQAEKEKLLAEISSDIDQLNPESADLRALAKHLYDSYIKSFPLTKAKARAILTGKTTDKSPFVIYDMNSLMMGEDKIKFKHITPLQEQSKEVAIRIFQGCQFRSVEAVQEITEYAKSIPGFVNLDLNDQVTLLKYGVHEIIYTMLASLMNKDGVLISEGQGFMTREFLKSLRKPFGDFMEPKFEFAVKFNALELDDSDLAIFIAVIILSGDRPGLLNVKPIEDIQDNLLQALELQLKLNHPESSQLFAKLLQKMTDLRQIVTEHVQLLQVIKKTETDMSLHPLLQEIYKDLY
Outline: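 GeneBLAzer PPARg UAS-bla HEK293H cells were plated, rested 5 h, then exposed to compounds for 17 h at 37C. Beta-lactamase activity was read by LiveBLAzer B/G FRET substrate fluorescence after 1 h at room temperature.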

[3] = target: Peroxisome proliferator-activated receptor gamma (Homo sapiens) (UniProt P37231); experiment: qHTS assay to identify small molecule antagonists of the peroxisome proliferator-activated receptor gamma (PPARg) signaling pathway (AID 743191; calls by dose curve; also: nearly all actives have a fitted effect of over 30% in size; also: potency is read from the fitted curve at half-maximal effect)
Outline: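 GeneBLAzer PPARg UAS-bla HEK293H cells, 5 h post-plating, exposed to compounds 17 h at 37C. LiveBLAzer B/G FRET substrate added for 1 h at room temperature; beta-lactamase reporter read by fluorescence intensity.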

[4] = qHTS assay to identify small molecule antagonists of the peroxisome proliferator-activated receptor gamma (PPARg) signaling pathway - cell viability counter screen (AID 743194); details: Potency: co-treated with 50 nM rosiglitazone unless noted; also: nearly all actives have a fitted effect of over 55% in size; also: potency is read from the fitted curve at half-maximal effect
Outline: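 Cytotoxicity counter screen in PPARg-bla HEK293H cells, same wells as reporter assay. Compounds plus 50 nM rosiglitazone (final) for 17 h at 37 C, then viability read by CellTiter-Glo luminescence.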

[5] = qHTS assay for small molecule agonists of the antioxidant response element (ARE) signaling pathway (AID 743202; active = well fitted activation curve with a large enough effect in the signal ratio in the repeat runs, not every such curve was filed as active; the % refers to the signal ratio; also: potency is read from the fitted curve at half-maximal effect)
Outline: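 ARE-bla HepG2 cells (beta-lactamase reporter under the antioxidant response element), plated 5 hours, then exposed to compounds 16 hours at 37 C. LiveBLAzer B/G FRET substrate added for 2 hours at room temperature; fluorescence intensity read.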

[6] = qHTS assay for small molecule agonists of the antioxidant response element (ARE) signaling pathway - cell viability counter screen (AID 743203; calls by dose curve; also: nearly all actives have a fitted effect of over 55% in size; also: potency is read from the fitted curve at half-maximal effect)
Outline: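 ARE-bla HepG2 cells were plated, rested 5 h at 37C/5% CO2, then exposed to compounds in DMSO for 16 h. Viability was read as CellTiter-Glo luminescence after 30 min at room temperature, in the same wells as the ARE screen.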

[7] = qHTS assay for small molecule activators of the heat shock response signaling pathway - cell viability counter screen (AID 743209); also: nearly all actives have a fitted effect of over 50% in size; also: potency is read from the fitted curve at half-maximal effect
Outline: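 HSE-bla HeLa cells plated overnight, then exposed to Tox21 compounds (23 nL in DMSO) for 5 h at 37 C. After the bla reporter read, CellTiter-Glo was added in the same wells and luminescence read after 30 min at room temperature.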

[8] = qHTS assay for small molecule activators of the heat shock response signaling pathway (AID 743210; active = well fitted activation curve with a large enough effect in the signal ratio in the repeat runs, with a control signal flat, not every such curve was filed as active; the % refers to the signal ratio; also: series mostly up to about 63 µM)
Outline: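 HSE-bla HeLa cells (beta-lactamase reporter under heat shock response elements), plated overnight, then exposed to compounds 5 h at 37 C; LiveBLAzer B/G FRET substrate added, 2.5 h at room temperature, fluorescence intensity read.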

[9] = qHTS assay to identify small molecule that activate the aryl hydrocarbon receptor (AhR) signaling pathway - cell viability counter screen (AID 743086); also: nearly all actives have a fitted effect of over 45% in size; also: potency is read from the fitted curve at half-maximal effect
Outline: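 HepG2-AhR-luc (HG2L7.5c1) cells, 4000/well, treated 24 h at 37 C with compound; viability measured as CellTiter-Fluor fluorescence after 30 min in the same wells as the luciferase read.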

[10] = qHTS assay to identify small molecule agonists of the peroxisome proliferator-activated receptor delta (PPARd) signaling pathway - cell viability counter screen (AID 743211); also: nearly all actives have a fitted effect of over 55% in size; also: potency is read from the fitted curve at half-maximal effect
Outline: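 Following 5 h plating at 37 C and 5% CO2, PPARd UAS-bla HEK293H cells took up test compounds for 17 h. Viability was quantified by luminescence 30 min after CellTiter-Glo addition at room temperature.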

Row | SMILES | Potency [1] | outcome [2] | Potency [3] | Potency [4] | Potency [5] | Potency [6] | Potency [7] | outcome [8] | Potency [9] | Potency [10]
1 | Nc1ccc(Cl)cc1 | 24.3 µM (active) and 30.6 µM (active) and 24.8 µM (active) | inactive | 0.0871 µM (active) | inactive | inactive | inactive | inactive | inactive |  | 
2 | CCCCCCn1cc[n+](C)c1 | inactive |  |  | inactive |  | inactive | inactive |  | inactive | 
3 | CCn1cc[n+](C)c1C | inactive | inactive | inactive | inactive |  | inactive | inactive | inactive | inactive | inactive
4 | CC[N+]1(C)CCCC1 | inactive |  |  | inactive | inactive | inactive | inactive | inactive | inactive | 
5 | CCCCCCCCCCCCCC[P+](CCCCCC)(CCCCCC)CCCCCC | inactive |  |  | 24.7 µM (active) and 7.82 µM (active) and 2.45 µM (active) | inactive | 24.4 µM (active) and 15.5 µM (active) and inactive | 6.19 µM (active) and 7.82 µM (active) | inactive | 61.4 µM (active) and 54.9 µM (active) and inactive | 
6 | C1CCC(NC2CCCCC2)CC1 | inactive | inactive | inactive | inactive | inactive | inactive | inactive | inactive |  | 
7 | Cc1cc(Cl)ccc1N | 31.3 µM (active) and 33.6 µM (active) | inactive | inactive | inactive | inactive | inactive | inactive | inactive | inactive | 
8 | OCCOc1ccccc1 | inactive | inactive | inactive | inactive | inactive | inactive | inactive | inactive |  | 
9 | N#CS | inactive |  |  | inactive | inactive | inactive | inactive | inactive | inactive | 
10 | COCC(=O)N(c1c(C)cccc1C)C(C)C(=O)OC (stereo not drawn) | inactive | inactive | inactive | inactive | inactive | inactive | inactive | inactive |  | inactive
11 | Nc1ccc(-c2ccc(N)cc2)cc1 | 9.58 µM (active) and inactive and 61.1 µM (active) | inactive | inactive | inactive | inactive | inactive | inactive | inactive | inactive | inactive
12 | CCCCCCCCCCn1cc[n+](C)c1 | inactive | inactive | inactive | 22.1 µM [setting not given] (active) and 24.6 µM [setting not given] (active) and 4.89 µM [setting not given] (active) | 2.19 µM (active) and 4.85 µM (active) and 2.16 µM (active) | inactive | 39.3 µM (active) | inactive |  | 4.41 µM (active) and 24.6 µM (active) and 35.6 µM (active)
13 | CCCC[n+]1ccccc1 | inactive |  |  | inactive | inactive | inactive | inactive |  | inactive | 
14 | CCNc1nc(Cl)nc(NCC)n1 | inactive | inactive | inactive | inactive | inactive | inactive | inactive | inactive | inactive | 
15 | O=c1nc(O)n(Cl)c(=O)n1Cl | inactive | inactive | inactive | inactive | inactive | inactive | inactive |  |  | inactive
16 | O=P1(N(CCCl)CCCl)NCCCO1 (stereo not drawn) | inactive | inactive | inactive | inactive | inactive | inactive | inactive |  |  | inactive
17 | CN(C)[C@@H]1C(=O)C(C(N)=O)=C(O)[C@@]2(O)C(=O)C3=C(O)c4c(O)cccc4[C@@](C)(O)[C@H]3[C@H](O)[C@@H]12 | inactive | inactive | inactive | inactive | inactive | inactive | inactive |  |  | 
18 | O=C(O)C(Cl)Cl | inactive | inactive | inactive | inactive | inactive | inactive | inactive | inactive |  | 
19 | CC[N+](CC)(CC)CC | inactive |  |  | inactive | inactive | inactive | inactive | inactive | inactive | 
20 | COP(=O)(OC)OC=C(Cl)Cl | inactive | inactive |  | inactive | inactive | inactive | inactive |  | inactive | 
21 | Cc1cc(Cl)ccc1OCC(=O)O | inactive | inactive | inactive | inactive | inactive | inactive | inactive | inactive |  | inactive
22 | CC(Cl)(Cl)C(=O)O | inactive | inactive | inactive | inactive | inactive | inactive | inactive | inactive |  | 
23 | O=[N+]([O-])c1ccccc1O | inactive | inactive | inactive | inactive | inactive | inactive | inactive | inactive |  | inactive
24 | COP(=O)(OC)C(O)C(Cl)(Cl)Cl (stereo not drawn) | inactive | inactive |  | inactive |  | inactive | inactive | inactive | inactive | 
25 | Nc1ccc(-c2ccc(N)c(Cl)c2)cc1Cl | 7.74 µM (active) and 6.4 µM (active) and 19.3 µM (active) | inactive | inactive and 49 µM (active) | inactive | 1.38 µM (active) and 2.02 µM (active) and 1.72 µM (active) | inactive | inactive |  | inactive | 
26 | O=C(O)CC(O)(CC(=O)O)C(=O)O | inactive | inactive | inactive | inactive | inactive | inactive | inactive | inactive |  | inactive
27 | Oc1ccccc1-c1ccccc1 | inactive and 24.9 µM (active) | inactive | inactive | inactive | 55.8 µM (active) | inactive | inactive |  | inactive | 
28 | O=S(=O)(O)O | inactive |  |  | inactive | inactive | inactive | inactive |  | inactive | 
29 | O=c1[nH]c(=O)n(Cl)c(=O)n1Cl | inactive | inactive | inactive | inactive | inactive | inactive | inactive |  | inactive | 
